Data on 14 molecules can be found in PubChem BioAssay (NCI).

The panel holds about 83,000 compounds, 20% with a hit somewhere; the sample as a whole holds those more often.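 For each line, cells grew in 96-well plates with the test compound present at a single concentration for 48 hours.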 The source made the active and inactive calls. How the source made its calls: active means growth percent below 10; inactive means the rest.

This experiment deals with SW-620 colon. Kind of experiment: NCI-60 one-dose screen, 48 h (100 = growth as untreated, 0 = no growth, -100 = all killed). The conditions noted are these: 10 µM unless noted.
In the case of `COc1cc2cc(Oc3ccc(NC(=O)Nc4ccc(Cl)c(C(F)(F)F)c4)cc3)c(C)nc2cc1OCCN1CCCCC1`, the growth is -89.4% (active).

As for `COc1ccc(/C=C2\SC(=O)N(CN3CCN(c4cc5c(cc4F)c(=O)c(C(=O)O)cn5C4CC4)CC3)C2=O)cc1`, the growth is 99.8% (inactive).

As to `CCCCC/C=C\C/C=C/CCCCCCCCNC(=O)Nc1ccc([N+](=O)[O-])cc1`, the growth was 31.6% (inactive).

For `COc1ccc(/C=C/C(=O)N2CCC(O)CC2)cc1OC1CCCC1`, the growth is 106% (inactive).

For the molecule `O=C(c1ccccc1)C(Br)C(Br)c1cccc([N+](=O)[O-])c1` (centres undefined), the growth was -100% (active).

With `CCOC(=O)c1cnn(CC(O)c2ccc(F)cc2)c1NC(=O)Nc1ccccc1F` (centres undefined), the growth is 101% (inactive).

For `CC1CCCCN1S(=O)(=O)c1ccc(CN=C=S)cc1` (centres undefined), the growth was -15.4% (active).

Regarding `COc1ccc(OC)c(/C=C2\Oc3cc(O)ccc3C2=O)c1`, the growth is 92.2% (inactive).

As to `CCCCC1COc2cccc3c(SCC(=O)N(C)c4cccc5ccccc45)cc[n+]1c23` (centres undefined), the growth was 105% (inactive).

As for `Brc1ccc(Br)nn1`, the growth was -100% (active).

Take `Cn1c2ccccc2c2nn(Cc3ccccc3)c(=O)nc21`: the growth is 99.3% (inactive).

For `COc1ccc(/C=N/NC(=O)c2cnn3c2NC(c2ccccc2)C3)cc1OC1CCCC1` (centres undefined), the growth is 97.5% (inactive).

`CCOC(=O)c1[nH]c2cc(Cl)ccc2c1[C@@H](C(=O)NC(C)(C)C)N(CC)C(=O)CCCCC#Cc1cccc2c1CN(C1CCC(=O)NC1=O)C2=O` (some centres undefined): the growth was 22.2% (inactive).

For `Nc1nc(N)c(N=Nc2c(Br)cc(S(N)(=O)=O)cc2Br)c(N)n1`, the growth is 98% (inactive).
